PPC-1+TRAIL kill – compounds killing PPC-1 cancer cells with TRAIL present (potentiator screen, no TRAIL-free arm) | PPC-1 cells + TRAIL, ATPLite viability luminescence | hit rate 0.41% among 220,000 | cell killing (% activity), % at 4 µM or 5 µM | AID 1443;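 active = cell killing above 50% in the first pass at 4 µM, then a duplicate retest at 5 µM averaging 50% or more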;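 also: plate controls were cells with TRAIL plus DMSO for no effect and medium-only wells lacking cells for full effect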
SENP7 block – SENP7 protease inhibition | hit rate 1.5% among 330,000 | Q9BQF6 | inhibition, % at 5 µM | AID 434973 | recombinant SENP7, Z-RLRGG-aminoluciferin luminescence, 40 min;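 active = inhibition above about 50% at the single test dose, limit read from the data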;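 also: plate controls were DMSO with enzyme for no effect and no enzyme buffer wells for full effect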
Target sequence (Q9BQF6 706-1050 limits assumed): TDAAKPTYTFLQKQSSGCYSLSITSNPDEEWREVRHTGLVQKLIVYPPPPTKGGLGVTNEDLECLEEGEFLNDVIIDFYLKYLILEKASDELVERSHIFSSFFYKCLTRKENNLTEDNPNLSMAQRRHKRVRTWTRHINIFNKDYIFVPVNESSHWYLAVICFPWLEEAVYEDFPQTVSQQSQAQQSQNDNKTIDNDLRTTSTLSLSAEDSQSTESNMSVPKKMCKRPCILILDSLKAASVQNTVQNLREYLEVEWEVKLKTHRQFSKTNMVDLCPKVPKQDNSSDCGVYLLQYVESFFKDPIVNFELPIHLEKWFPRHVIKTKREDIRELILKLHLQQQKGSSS
TRAIL sens C8 – sensitizes caspase-8 expressing cells to TRAIL; inhibition (viability loss, TRAIL sensitization), % at 10 µM; AID 624354; hit rate 1% among 360,000; NB7+C8 cells + TRAIL, ATPlite viability luminescence;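 active = compounds causing at least 50% loss of cell viability in the single-dose screen, relative to plate controls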
SENP8 block-1 – SENP8 (human) protease inhibition; Q96LD8; recombinant SENP8, Nedd8 substrate fluorescence; inhibition, % at 20 µM; hit rate 0.64% among 360,000; AID 602440; in the data active = inhibition mostly above about 40%, no sharp cut-off; inactive = mostly below about 27%
SENP6 block – blocks the human protease SENP6 | Recombinant SENP6 catalytic domain, aminoluciferin luminescence | inhibition, % at 10 µM | hit rate 1.8% among 330,000;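 active = inhibition above about 50% at the single tested dose, limit read from the data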;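 also: plate controls were DMSO wells with enzyme for no effect and DMSO wells lacking enzyme for full effect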
SENP8 block-2 – inhibitors of human SENP8 protease; Q96LD8; purified SENP8, Z-RLRGG-aminoluciferin cleavage, luminescence; inhibition, % at 10 µM; hit rate 1.2% among 330,000; AID 2540; in the data active = inhibition above about 50%
SENP8 confirm – confirmation of human SENP8 protease inhibitors; shares compounds with SENP7 block; hit rate 40% among 6,200; inhibition, % at 12.5 µM; Recombinant SENP8, Z-RLRGG-aminoluciferin luminescence, 60 min; AID 488912;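 active = mean inhibition across replicates above about 50%, limit read from the data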
SENP6 confirm – confirmation of human SENP6 protease inhibitors. shares compounds with SENP7 block. recombinant SENP6, Z-RLRGG-aminoluciferin luminescence. inhibition, % at 12.5 µM. hit rate 58% among 6,200
SENP7 confirm – confirmation of human SENP7 protease inhibitors | shares compounds with SENP7 block | recombinant SENP7, Z-RLRGG-aminoluciferin luminescence, 40 min | inhibition, % at 12.5 µM | hit rate 69% among 6,200 | AID 488917
Casp3 SENP sel – selectivity test for SENP inhibitors: human caspase-3 inhibition; shares compounds with SENP7 block; purified caspase-3, Z-DEVD-aminoluciferin luminescence, 60 min; AID 488918; inhibition, % at 12.5 µM; hit rate 60% among 6,200;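 active = mean inhibition above about 50%, limit read from the data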;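 also: plate controls were enzyme with DMSO for no effect and wells without caspase-3 for full effect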
Target sequence (P42574 28-227 limits assumed): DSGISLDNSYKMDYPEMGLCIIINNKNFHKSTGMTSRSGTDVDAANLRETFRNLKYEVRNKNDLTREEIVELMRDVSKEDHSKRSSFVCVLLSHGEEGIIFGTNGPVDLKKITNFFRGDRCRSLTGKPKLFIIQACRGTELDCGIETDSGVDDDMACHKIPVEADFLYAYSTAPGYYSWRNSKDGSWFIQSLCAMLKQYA
Luc interf – luminescence interference (SENP counter-screen) | hit rate 39% among 6,200 | Pre-incubated SENP8/Z-RLRGG-aminoluciferin, luciferase luminescence interference | shares compounds with SENP7 block | inhibition, % at 12.5 µM;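 active = mean inhibition above about 50% when retested at one dose, limit read from the data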;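 also: plate controls were DMSO wells with completed reaction for no effect and substrate without enzyme for full effect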
* hit, by the source's call; i = inactive; · = no result shown. Shown are actives, neighbours in structure and some others; about 3% of the full set was active somewhere.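 The calls were made as follows, unless noted: active = mean inhibition above about 50% in the one-dose retest (limit read from the data); inactive = the rest.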

SMILES | PPC-1+TRAIL kill | SENP7 block | TRAIL sens C8 | SENP8 block-1 | SENP6 block | SENP8 block-2 | SENP8 confirm | SENP6 confirm | SENP7 confirm | Casp3 SENP sel | Luc interf
O=C(Nc1ccc2c(c1)CCC2)c1cc(F)cc(F)c1 | · | 77.4* | 4.6 | 4.1 | 71.7* | 69.7* | 39.3 | 78.2* | 95.4* | 65.4* | 21.9
O=S(=O)(Nc1ccc(-c2nc3cccnc3s2)cc1)c1cccs1 | 18.1 | 29.3 | -6.8 | -393.4 | 64.9* | 22.5 | 21.4 | 13.7 | 18.7 | 31.1 | 6.4
Oc1ccc(NCc2ccc(OCc3ccccc3)cc2)cc1 | · | · | 8.4 | 32.5 | · | · | · | · | · | · | ·
COc1cccc(NC(=O)Nc2ccc3nc(C)c(C)nc3c2)c1 | · | 46.4 | 3.3 | -282.6 | 53.8* | 38.9 | 10.6 | 36.5 | 58.5* | 59.4* | 6.9
CN(C)c1ccc(/C=C/C(=O)c2ccccc2O)cc1 | 13.5 | 88.7* | 13.6 | 13.8 | 92.2* | 86.0* | 18.4 | 26.6 | 14.5 | 8.0 | -2.4
Cc1ccnc2nc(C(=O)Nc3ccc4c(c3)OCO4)nn12 | 32.2 | -2.4 | 26.2 | 22.7 | 67.0* | 57.3* | 35.7 | 63.4* | 53.3* | 90.5* | 29.6
CC(OC(=O)CNC(=O)c1sc2ccccc2c1Cl)C(=O)NC1(C#N)CCCCC1 (configuration not stated) | · | 1.4 | -2.7 | 13.6 | -15.0 | 0.4 | · | · | · | · | ·
[O-][n+]1cccc2cccc(O)c21 | · | · | -17.7 | -3.2 | · | · | · | · | · | · | ·
Cc1cccc2cc(-c3nc4ccc(C(=O)O)cc4[nH]3)c(=O)oc12 | · | 85.7* | 54.2* | -282.4 | 88.2* | 85.8* | 93.5* | 94.2* | 100.2* | 98.4* | 56.4*
COc1ccc(/C(C)=N/Nc2nncc3ccccc23)cc1 | · | 74.7* | 60.3* | 22.6 | 46.2 | 45.7 | 2.2 | 6.5 | 10.0 | 18.5 | -4.2
CC1CCCN(S(=O)(=O)c2cc3c4c(c2)C(C)C(=O)N4CCC3)C1 (configuration not stated) | · | 4.4 | 4.8 | 2.5 | -3.6 | 2.8 | · | · | · | · | ·
CCc1ccc(N2C(=O)C(Cl)=C(N3CCCCCC3)C2=O)cc1 | · | 3.5 | -0.7 | 20.7 | 21.3 | -2.9 | · | · | · | · | ·
CCOC(=O)[C@@H]1[C@H]2COc3ccccc3[C@H]2N2C(=O)N(c3cccc(Cl)c3)C(=O)[C@]12C | · | 0.5 | -4.8 | 8.4 | -10.9 | 2.6 | · | · | · | · | ·
O=C(Nc1ccc(NC(=O)C2CC2)cn1)c1ccccc1Cl | 5.0 | -12.8 | 7.4 | 10.3 | -16.5 | -14.0 | · | · | · | · | ·
CC(C)(C)N(Cc1ccccc1)C(=O)COC(=O)c1cccc([N+](=O)[O-])c1 | 24.3 | -1.5 | -13.6 | 8.5 | -1.4 | 0.7 | · | · | · | · | ·
Cc1nnc(NC(=O)Nc2cccc(Cl)c2)s1 | 6.2 | 47.0 | -7.3 | 9.1 | 56.5* | 25.9 | 31.0 | 51.7* | 62.5* | 56.4* | 15.2
COc1ccc(/C=C/C(=O)c2sc(-c3ccc(Cl)cc3)nc2C)cc1 | 17.4 | · | · | · | · | · | · | · | · | · | ·
O=C(Nc1cccnc1)c1ccc2ccccc2c1O | · | 87.8* | 35.5 | -496.3 | 94.3* | 85.4* | 92.6* | 91.9* | 99.5* | 93.4* | 87.3*
O=[N+]([O-])c1ccc(C=NNC(=S)Nc2ccc(F)cc2)cc1 | · | · | -3.3 | 27.9 | · | · | · | · | · | · | ·
Brc1ccc(/C=N/Nc2ccccn2)cc1 | 3.6 | 64.6* | 16.9 | 24.4 | 1.4 | 32.8 | -3.8 | 42.6 | 85.9* | 39.8 | 0.6
O=C(CCc1n[nH]c(=O)[nH]c1=O)Nc1cccc([N+](=O)[O-])c1 | 11.0 | 5.1 | -1.5 | 13.5 | -1.3 | 5.1 | · | · | · | · | ·
Cc1ccc(-c2nc3ccccc3c(=O)o2)cc1 | · | 44.9 | 35.8 | -15.5 | 54.5* | 6.6 | 38.8 | 31.7 | 47.1 | 22.2 | 33.0

Screening data as filed in PubChem.
